Pf growth 96h: P. falciparum growth inhibition at 96 hour, primary screen for plastid delayed-death inhibitors. P. falciparum luciferase reporter growth, 96 h. hit rate 6.9% among 320,000. Potency, µM (top dose mostly 28.7 µM), for the others: top-dose activity change, negative = inhibition, actives largely listed as inhibitors
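Two-generation exposure (96 h) targets delayed-death phenotype. Reporter parasites carrying integrated firefly luciferase, in red cells at 2% hematocrit and 0.05% parasitemia final, kept at 37 C, 5% CO2; luminescence loss indicates inhibition.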
AMA1 RON2 block: disrupts binding of P. falciparum AMA1 to RON2; AlphaScreen AMA1-biotinylated RON2 peptide binding; Potency, µM (doses to about 58.2 µM), for the others: top-dose activity change, negative = inhibition, usual class: inhibitors; hit rate 0.2% among 360,000; AID 720542;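 also: 0% = vehicle wells and -100% = peptide control; nearly all actives have a fitted effect of over 45% in size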
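AMA1 (3D7) with his tag at 25 nM final met compounds first, then biotinylated RON2 peptide at 25 nM; detection used donor plus acceptor beads, 10 µg/mL apiece, read by AlphaScreen after 30 min at room temperature.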
VACV Venus inh: vaccinia inhibition (Venus reporter); Vaccinia virus Venus reporter expression, fluorescence; Potency, µM (titrated, usually from 36.5 µM), for the others: top-dose activity change, negative = inhibition, actives largely listed as inhibitors; hit rate 0.46% among 330,000; AID 720580; calls by dose curve; tested in A549 cells; also: nearly all actives have a fitted effect of over 30% in size
Pf growth 48h: P. falciparum growth inhibition at 48 hours (one generation); hit rate 5.9% among 310,000; Potency, µM (top dose mostly 28.7 µM), for inactives: at the top dose activity change, negative = inhibition, hits mostly inhibitors; P. falciparum luciferase growth in erythrocytes, 48 h
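In quantitative HTS format, infected erythrocytes bearing luciferase-reporter parasites were treated for a single generation at 37 C. Luminescence after adding detection reagent served as the growth measure.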
Vaccinia mCherry: inhibitors of vaccinia virus infection (mCherry reporter signal); Vaccinia virus mCherry reporter infection, fluorescence; Potency, µM (doses to about 36.5 µM), inactives show at the top dose activity change, negative = inhibition, usual class: inhibitors; AID 720579; hit rate 0.63% among 310,000; calls by dose curve; tested in A549 cells; also: nearly all actives have a fitted effect of over 35% in size
* marks the source's active call; other numbers are inactive results; i = inactive; ? = inconclusive; . = not tested or not shown; [ ] = remark or other dose. In the library only some 8.7% were active in any assay of this set; here they are far more common. Unless noted, calls follow the shape of the dose curve; as a rule, active = well fitted curve in the direction sought with a large enough effect; inconclusive = small, poorly fitted or top-dose-only effect, or another doubt; inactive = no such curve, though single readings can be large; an effect the other way counts as inactive or inconclusive. Unless noted, % is scaled to controls: 0 for no effect and ±100 for the full control effect; potency is read from the fitted curve at half-maximal effect.

SMILES | Pf growth 96h | AMA1 RON2 block | VACV Venus inh | Pf growth 48h | Vaccinia mCherry
c1cncc(C2Nc3ccccc3-c3nc4ccccc4n32)c1 (stereo not given) | 8.7% | 11.9% | -20.5% | . | ?
Cc1ccc(S(=O)(=O)N(C)C)cc1NC(=O)COc1ccccc1C(=O)Nc1ccccc1 | ? | -6.4% | ? | 11.7µM* | -18.0%
CCCCCCCCCC(=O)N[C@H](CN1CCOCC1)[C@H](O)c1ccccc1 | . | 0.0% | -18.3% | . | -19.8%
Cc1ccc(S(=O)(=O)N(Cc2ccc(Cl)cc2)c2ccccc2C(=O)NCc2ccco2)cc1 | -20.2% | -20.3% | -27.5% | 6.57µM* | i
O=C(CSc1nnc(-c2ccncc2)n1Cc1ccco1)Nc1nccs1 | 7.38µM* | 0.0% | -8.0% | 13.7% | -9.9%
O=S(=O)(c1ccc(F)cc1)N1CCC(c2nc3ccccc3[nH]2)CC1 | -18.5% | -3.6% | -23.9% | ? | -27.9%
CCOc1ccc(N(CC(=O)NN=C2CCN(C)CC2)S(=O)(=O)c2ccc(Br)cc2)cc1 | 14.7µM* | -1.5% | -21.2% | -3.1% | i
N=c1nc2n(cc1F)C1OC(CO)C(O)C1O2 (stereo not given) | . | 4.6% | ? | . | 5.62µM*
CC(C)NS(=O)(=O)c1ccc(NC(=O)C(C)Oc2ccc(C(=O)c3ccccc3)cc2)cc1 (stereo not given) | 2.33µM* | -9.1% | ? | ? | ?
O=C(Cn1ncc2c3ccccc3n(Cc3cccc(Cl)c3)c2c1=O)N1CCC2(CC1)OCCO2 | 4.65µM* | -15.1% | ? | 4.15µM* | -3.8%[1.46 µM]
c1ccc(CNc2c3ccccc3nc3ccccc23)cc1 | ? | -2.1% | 11.2µM* | 2.94µM* | ?
O=C(NC1CCN(S(=O)(=O)c2ccccc2)CC1)c1cccc(F)c1 | ? | 1.6% | -27.0% | 22.8% | -6.4%
O=C(C1CC1)N1c2ccccc2Sc2ccccc21 | 26.2% | 5.9% | -14.1% | 11.7µM* | -22.3%
Cc1cccc(CN2C(=O)c3ccccc3Sc3ccc(C(=O)NCc4cccs4)cc32)c1 | . | . | -4.8% | . | -12.7%
CCCCCn1c(NC(=O)c2ccco2)c(S(=O)(=O)c2ccc(C)cc2)c2nc3ccccc3nc21 | ? | 12.7% | 7.2% | 5.22µM* | -6.3%
COc1ccc(S(=O)(=O)N2CCN(c3nc(-c4cccnc4)nc4ccccc34)CC2)cc1 | 2.08µM* | -8.9% | . | 2.94µM* | .
CCn1c(SCc2ccc(F)cc2)nnc1C1CCN(S(=O)(=O)c2ccc(OC)cc2)CC1 | 8.28µM* | 1.7% | . | 11.7µM* | .
COc1ccc2cc([C@H](C)C(=O)N(C)Cc3ccccc3N3CCCC3)ccc2c1 | 3.7µM* | ? | -15.1% | ? | -24.6%
O=C(NC1CCN(S(=O)(=O)c2cccc(F)c2)CC1)c1ccc(F)cc1 | 10.4µM* | -0.3% | . | ? | .
C=C1C=C(C)n2ncc(C(=O)Nc3ccc(F)cc3F)c2N1 | . | . | -8.3% | . | -13.5%
Cc1nnc2sc(SCC(=O)Nc3nccs3)nn2c1=O | 1.65µM* | 53.2% | -11.6% | ? | i
CCOC(=O)CNC(=O)CSc1nnc(-c2ccccc2)n1Cc1ccco1 | 11.7µM* | 7.6% | 0.0% | -0.4% | .
CC(=O)N1c2ccccc2-c2nc3ccccc3n2C1C (stereo not given) | -11.6% | -16.3% | . | -1.6% | .
COc1ccc(NC(=O)c2nc(S(C)(=O)=O)ncc2N(Cc2ccc(C)cc2)Cc2ccco2)cc1Cl | . | . | -9.6% | . | -14.1%
COC1CC(OC2CCC3(C)C(CCC4C3CCC3(C)C(C5=CC(=O)OC5)C(OC(C)=O)CC43O)C2)OC(C)C1OC1OC(COC2OC(CO)C(O)C(O)C2O)C(O)C(O)C1O (stereo not given) | 0.2% | . | . | 24.6% | .
SMILES | Pf growth 96h | AMA1 RON2 block | VACV Venus inh | Pf growth 48h | Vaccinia mCherry
COc1cc(NC(=O)CSc2nc3ccccc3n2-c2ccccc2)c(C)cc1[N+](=O)[O-] | ? | -22.5% | -16.0% | 11.7µM* | i
CCc1ccc(N(CC(=O)NC2CCCCC2)S(=O)(=O)c2c(C)noc2C)cc1 | 1.85µM* | 1.2% | -3.3% | . | 6.4%
CNC(=O)Nc1ccccc1F | 37.3% | -6.1% | -8.0% | . | -8.6%
COc1ccc(C(CC(=O)Nc2cc(Cl)c(OC)cc2OC)N2Cc3ccccc3C2=O)cc1 (stereo not given) | . | . | -6.7% | . | -9.0%
O=C(NCCSCc1ccccc1)C1CCN(S(=O)(=O)Cc2ccccc2)CC1 | . | . | -9.9% | . | -9.3%
Cc1ccc(NC(=O)CSc2nc3c(oc4ccccc43)c(=O)n2-c2ccc(F)cc2)c(C)c1 | . | . | -3.0% | . | 3.2%
COc1ccc(CNC(=O)c2ccc3c(c2)CCN3S(=O)(=O)c2ccc(C)cc2)cc1 | . | . | -14.7% | . | -27.0%
CC1=C(C(=O)OCc2ccc3c(c2)OCO3)C(c2ccccc2OCc2ccccc2)NC(=O)N1 (stereo not given) | . | -2.6% | -25.3% | 10.4µM* | -9.1%
CC(C)(C)OC(=O)NCCc1nnc(SCc2c(Cl)cccc2Cl)o1 | ? | -7.6% | . | . | .
COc1cccc(-n2nnnc2SCC(=O)Nc2ccccc2OC)c1 | 9.28µM* | 0.8% | . | 18.2% | .
Cc1cc2c(NC(=O)Nc3ccc(C(F)(F)F)cc3)cccc2nn1 | 9.28µM* | -3.3% | -5.5% | 10.4µM* | i
CCOc1ccc(Nc2c(S(=O)(=O)c3ccccc3)cnc3ccc(F)cc23)cc1 | . | . | -16.3% | . | -11.8%
CC(C)CCn1c(=O)c2ccccc2n2c(CCl)nnc12 | ? | -12.9% | -17.8% | ? | -9.7%
COC(=O)C1=C(C)NC(=O)/C1=C\c1cccs1 | 27.4% | -6.8% | -23.8% | . | .
CCOc1ccc(NC(=O)CSc2nnc3scc(-c4ccccc4)n23)cc1 | . | . | -11.4% | . | -24.0%
Cc1ccc(NC(=O)CCCN2C(=O)COc3ccc(C)cc32)c(C)c1 | . | . | -15.2% | . | -15.9%
CCCCCCC1CCC(C(=O)NC(C(=O)O)C(C)C)CC1 (stereo not given) | . | . | -7.8% | . | -9.4%
COc1ccc(NC(=O)CN(c2cc(C)cc(C)c2)S(=O)(=O)c2c(C)noc2C)cc1OC | 11.7µM* | -2.2% | -9.0% | ? | i
CCN(CC)S(=O)(=O)c1ccc2c(c1)c(=O)c(C(=O)N(C)Cc1ccccc1)cn2C | . | . | 6.7% | . | 0.3%
CC(=O)c1ccc(F)c(-c2cc(C)cc3c2OC(CNC(=O)C[C@@H]2C[C@@H](C)NC(=S)N2)C3)c1 (stereo not given in full) | . | . | -5.6% | . | -18.5%
CC(=O)Nc1ccc(C(=O)Nc2cc(C)on2)cc1 | 17.5% | 13.9% | -2.3% | 63.0% | -11.6%
CCOc1nc(-c2ccc(C)cc2)ccc1-c1noc(-c2ccccc2F)n1 | . | . | -13.4% | . | -9.2%
O=C(NC1CC1)C1=C[C@@H](c2csc3ccccc23)C[C@@H](OCc2ccc(CO)cc2)O1 | 13.1µM* | 4.5% | ? | ? | i
Cc1cccc(N2CCN(C(=O)CCNS(=O)(=O)c3ccc4c(c3)oc(=O)n4C)CC2)c1C | 1.31µM* | 13.7% | ? | ? | ?
CNC(=O)Oc1ccc2c(c1)[C@]1(C)CCN(C)[C@@H]1N2C | 3.7µM* | -0.3% | -3.2% | 8.28µM* | i
COc1ccc(N2CC(NC(=O)COc3ccccc3C)CC2=O)cc1OC (stereo not given) | . | . | -14.1% | . | -4.2%

Compound activity deposited in PubChem by National Center for Advancing Translational Sciences (NCATS).
